The structures appear in SMILES notation. About 83,000 compounds went through this panel and 20% of them were active in at least one assay; those are over-represented in the sample as a whole.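 Values shown are percent growth following 48 h exposure of cells in 96-well plates to a single concentration of compound; below 10 was considered active.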 A number with no mark means an inactive call. Calls of active or inactive are those of the source.

Some test systems named below: DU-145 prostate; K-562 leukemia; MALME-3M melanoma; MDA-MB-231 breast; RXF 393 renal; SF-268 CNS; SF-295 CNS; SF-539 CNS; UACC-257 melanoma; M14 melanoma; HCT-15 colon; HT29 colon; SNB-75 CNS; SNB-19 CNS; U251 CNS; PC-3 prostate; SK-MEL-5 melanoma; UACC-62 melanoma; LOX IMVI melanoma; SK-MEL-28 melanoma.
Common to all, as to test: NCI-60 one-dose screen, 48 h (100 = growth as untreated, 0 = no growth, -100 = all killed)
Holding throughout (conditions): 10 µM unless noted

For the compound `O=C(N/N=C\c1ccccc1S(=O)(=O)O)N/N=C/c1ccccc1S(=O)(=O)O`, the growth is 106% in the assay on DU-145 prostate; 97.9% in the assay with K-562 leukemia; 105% in the assay on MALME-3M melanoma; 102% with MDA-MB-231 breast; 112% in the assay with RXF 393 renal; 102% in the assay with SF-268 CNS. Further, the growth in the assay on SF-295 CNS is 101%; in the assay on SF-539 CNS, 111%; in the assay on UACC-257 melanoma it was 93.2%; with M14 melanoma, 102%; in the assay with HCT-15 colon, 104%; in the assay on HT29 colon, 105%. Besides, the growth in the assay with SNB-75 CNS is 95.5%; in the assay on SNB-19 CNS, 99.8%; in the assay with U251 CNS, 99.9%; in the assay with PC-3 prostate it was 96.3%; with SK-MEL-5 melanoma it was 106%; in the assay on UACC-62 melanoma, 98.1%. Moreover, the growth in the assay on LOX IMVI melanoma was 102%; in the assay with SK-MEL-28 melanoma, 101%.

For `C=C1C(=O)O[C@H]2[C@H]1CC/C(COC(=O)NCc1ccc(Cn3c(=O)sn(-c4ccc(C#N)cc4)c3=O)cc1)=C\CC[C@@]1(C)O[C@@H]21`, the growth in the assay on DU-145 prostate was 8.56% (active); with K-562 leukemia, 20.4%; in the assay on MALME-3M melanoma, 56.9%; in the assay with MDA-MB-231 breast, 48.6%; in the assay with RXF 393 renal, 52.7%; with SF-268 CNS, 75.1%. The growth is 102% in the assay with SF-295 CNS; 61.2% in the assay on SF-539 CNS; 69.4% in the assay with UACC-257 melanoma; 68.8% with M14 melanoma; 87.8% in the assay with HCT-15 colon; 48.2% in the assay on HT29 colon. The growth in the assay with SNB-75 CNS is 80.3%; with SNB-19 CNS it was 88.5%; in the assay on U251 CNS it was 81.2%; with PC-3 prostate, 71.6%; in the assay with SK-MEL-5 melanoma it was 89.5%; with UACC-62 melanoma it was 69.3%. Besides, the growth in the assay with LOX IMVI melanoma is 65.9%; in the assay with SK-MEL-28 melanoma, 87.2%.

Take `COCCn1cc(-c2csc(-c3c[nH]c4ccc(Br)cc34)n2)c2cccnc21`: the growth with DU-145 prostate is 46.7%; with K-562 leukemia, 0.0972% (active); in the assay with MALME-3M melanoma, 53.1%; in the assay with MDA-MB-231 breast, 4.45% (active); in the assay on RXF 393 renal, 58.9%; in the assay with SF-268 CNS, 44.3%. Also, the growth in the assay with SF-295 CNS is 17.7%; in the assay with SF-539 CNS, 45.5%; in the assay with UACC-257 melanoma, 28.9%; in the assay on M14 melanoma, 14.3%; in the assay on HCT-15 colon, 13.1%; in the assay with HT29 colon, 18.2%. Besides, the growth with SNB-75 CNS is 39.7%; with SNB-19 CNS, 55.6%; in the assay on U251 CNS, 36.5%; with PC-3 prostate it was 16%; in the assay with SK-MEL-5 melanoma it was 19.9%; with UACC-62 melanoma it was 44.7%. Also, the growth with LOX IMVI melanoma was -10.7% (active); in the assay with SK-MEL-28 melanoma, 52.3%.

Regarding `CCSc1oc(C)nc1[P+](c1ccccc1)(c1ccccc1)c1ccccc1`, the growth in the assay on DU-145 prostate is 29.5%; with K-562 leukemia, 19.8%; in the assay on MALME-3M melanoma, 31.1%; in the assay with MDA-MB-231 breast it was 49.1%; with RXF 393 renal, 50.9%; with SF-268 CNS it was 25%. Besides, the growth in the assay on SF-295 CNS is 35.1%; in the assay on SF-539 CNS, 59.1%; in the assay on UACC-257 melanoma, 11.8%; in the assay with M14 melanoma, 33.1%; in the assay with HCT-15 colon, 92.1%; in the assay on HT29 colon, 16.7%. For the same compound, the growth in the assay with SNB-75 CNS is 35.1%; with SNB-19 CNS, 19.3%; with U251 CNS it was 20.2%; in the assay on PC-3 prostate, 19.6%; in the assay with SK-MEL-5 melanoma, 1.8% (active); in the assay with UACC-62 melanoma, 28.7%. The results for the growth with LOX IMVI melanoma and in the assay with SK-MEL-28 melanoma were 25.7% and 65.5%, respectively.

Consider `N#CSc1c[nH]c2cccc(/C=C/C(=O)/C=C(O)/C=C/c3cccc4[nH]cc(SC#N)c34)c12`, for which the growth in the assay on DU-145 prostate is -78.7% (active); in the assay on K-562 leukemia, -12.9% (active); in the assay with MALME-3M melanoma, -82.3% (active); with MDA-MB-231 breast it was -78.3% (active); with RXF 393 renal it was -62.9% (active); in the assay on SF-268 CNS, -31.9% (active). Also, the growth in the assay on SF-295 CNS was -87.7% (active); in the assay on SF-539 CNS, -68.5% (active); in the assay with UACC-257 melanoma, -27.4% (active); in the assay with M14 melanoma, -59.7% (active); with HCT-15 colon, -79.1% (active); in the assay with HT29 colon, -62.7% (active). For the same compound, the growth in the assay on SNB-75 CNS is -23.1% (active); in the assay on SNB-19 CNS, -80.6% (active); in the assay on U251 CNS, -91.9% (active); in the assay on PC-3 prostate, -53% (active); in the assay with SK-MEL-5 melanoma, -87.5% (active); in the assay with UACC-62 melanoma, -65.4% (active). In addition, the growth in the assay with LOX IMVI melanoma is -94.8% (active); with SK-MEL-28 melanoma it was -68.2% (active).

Take `CCOC(=O)c1c(C)nc2ccccc2c1/C=C/c1cccs1`: the growth in the assay on DU-145 prostate is 95.5%; with K-562 leukemia, 50.3%; with MALME-3M melanoma it was 112%; in the assay with MDA-MB-231 breast, 82.7%; with RXF 393 renal, 93.8%; in the assay on SF-268 CNS, 89.4%. Further, the growth in the assay with SF-295 CNS was 65.6%; in the assay with SF-539 CNS, 93.2%; in the assay on UACC-257 melanoma it was 91.8%; in the assay on M14 melanoma, 93.4%; in the assay on HCT-15 colon, 58.6%; in the assay with HT29 colon, 76.3%. Besides, the growth in the assay on SNB-75 CNS was 80.1%; in the assay on SNB-19 CNS it was 83.5%; in the assay with U251 CNS, 81.2%; in the assay on PC-3 prostate it was 60.4%; in the assay on SK-MEL-5 melanoma it was 21%; in the assay on UACC-62 melanoma it was 50.7%. Moreover, the growth in the assay on LOX IMVI melanoma is 73.1%; in the assay with SK-MEL-28 melanoma, 106%.

`Cc1cc2c(cc1C)N(C(=O)CCl)CC(=O)N2`: the growth in the assay with DU-145 prostate was 78.6%; in the assay on K-562 leukemia, 2.9% (active); in the assay with MALME-3M melanoma, 9.7% (active); in the assay with MDA-MB-231 breast it was 51.3%; with RXF 393 renal it was 31.2%; with SF-268 CNS, 60.9%. Also, the growth in the assay on SF-295 CNS is 99.5%; with SF-539 CNS, 93.2%; in the assay on UACC-257 melanoma, 59.5%; with M14 melanoma, 55%; with HCT-15 colon, 7.57% (active); in the assay on HT29 colon, -60% (active). In addition, the growth in the assay with SNB-75 CNS is 74.4%; with SNB-19 CNS, 88%; in the assay on U251 CNS it was 14.4%; with PC-3 prostate it was 71.2%; in the assay with SK-MEL-5 melanoma, 43.8%; with UACC-62 melanoma it was 70.7%. The growth in the assay on LOX IMVI melanoma was -9.81% (active); in the assay with SK-MEL-28 melanoma, 77.1%.

For the compound `CCN1C(=O)N(CC)C2C1N=C(SCc1ccc(Cl)cc1)N2/N=C/C=C/c1ccccc1OC` (stereo not given), the growth with DU-145 prostate was 90.7%; with K-562 leukemia, 20.9%; with MALME-3M melanoma, 60.9%; with MDA-MB-231 breast it was 75.2%; in the assay on RXF 393 renal, 49.8%; in the assay on SF-268 CNS it was 64.5%. The growth with SF-295 CNS is 57.5%; with SF-539 CNS it was 68%; in the assay with UACC-257 melanoma it was 42%; in the assay on M14 melanoma, 45.5%; with HCT-15 colon it was 31.4%; with HT29 colon, 58.3%. The growth in the assay with SNB-75 CNS is 50.1%; with SNB-19 CNS it was 79.3%; in the assay on U251 CNS it was 68.8%; in the assay on PC-3 prostate it was 43.7%; with SK-MEL-5 melanoma, 44.2%; in the assay on UACC-62 melanoma, 31.2%. The growth in the assay with LOX IMVI melanoma is 44.5%; in the assay with SK-MEL-28 melanoma, 70.9%.

Source of the values: PubChem BioAssay (NCI).
